Bioassay records: PubChem, several laboratories
A selection: hits, their analogues and other compounds. The true share with any hit is near 7.2%.
ALR inh – inhibitors of human ALR sulfhydryl oxidase, primary screen, biochemical, H2O2 detection, HRP-luminol luminescence, single point; purified ALR, DTT oxidation; inhibition, % (concentration not given with the values); 3.8% of 290,000 active;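 active means mean replicate inhibition above about 79%, with every replicate also reaching it, limit read from the data; inconclusive means only one of the two criteria met; inactive means mean below limit and not every replicate reaching it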
Efflux pump mplx – inhibitors of Candida efflux pumps in yeast, primary screen, S. cerevisiae, Nile Red, multiplex. inhibition, % at 10 µM. S. cerevisiae Candida pump triplex. 0.44% of 330,000 active;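 active means plate passing quality check with inhibition over a set limit, or well fluorescence over plate mean plus 4 SD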;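 further: Nile Red retained in pooled yeast measured as flow cytometry median fluorescence; higher means more Nile Red kept so more efflux inhibition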
A1 inh – caspase 3/7 activation in MEF A1-2A-BIM cells, primary screen, A1 inhibitor project, cell-based, luminescence, HTS | Caspase-Glo 3/7 luminescence, 3 h; percent of clofoctol response, vehicle zero | caspase activation, % (concentration not given with the values) | 0.066% of 330,000 active;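 active means over half of replicate activation scores above 10%, or exactly half above 10 with the replicate mean above 10; inconclusive means replicate mean below 10 yet half the replicates above 10; inactive means over half of replicates below 10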
AHR activator – AHR activators, primary screen, cell-based, luminescence, luciferase reporter, human; activation, % at 5 µM; Aryl hydrocarbon receptor (Homo sapiens), P35869; AHR-responsive luciferase reporter cells; 2.5% of 320,000 active; AID 2796, 2010; in the data active means activation above about 47%
VLA-4 inh – inhibition in human VLA-4 binding assay, primary screen, VLA-4 allosteric modulator project, MLPCN library, flow cytometry, VLA-4 expressing cells | Integrin alpha-4 (Homo sapiens), P13612 | ligand binding flow cytometry | inhibition, % (about 7 µM as worked out from the volumes in the protocol) | 0.2% of 330,000 active | AID 2557, 2010; in the data active means inhibition above about 50%
Target sequence (P13612 whole entry, looked up): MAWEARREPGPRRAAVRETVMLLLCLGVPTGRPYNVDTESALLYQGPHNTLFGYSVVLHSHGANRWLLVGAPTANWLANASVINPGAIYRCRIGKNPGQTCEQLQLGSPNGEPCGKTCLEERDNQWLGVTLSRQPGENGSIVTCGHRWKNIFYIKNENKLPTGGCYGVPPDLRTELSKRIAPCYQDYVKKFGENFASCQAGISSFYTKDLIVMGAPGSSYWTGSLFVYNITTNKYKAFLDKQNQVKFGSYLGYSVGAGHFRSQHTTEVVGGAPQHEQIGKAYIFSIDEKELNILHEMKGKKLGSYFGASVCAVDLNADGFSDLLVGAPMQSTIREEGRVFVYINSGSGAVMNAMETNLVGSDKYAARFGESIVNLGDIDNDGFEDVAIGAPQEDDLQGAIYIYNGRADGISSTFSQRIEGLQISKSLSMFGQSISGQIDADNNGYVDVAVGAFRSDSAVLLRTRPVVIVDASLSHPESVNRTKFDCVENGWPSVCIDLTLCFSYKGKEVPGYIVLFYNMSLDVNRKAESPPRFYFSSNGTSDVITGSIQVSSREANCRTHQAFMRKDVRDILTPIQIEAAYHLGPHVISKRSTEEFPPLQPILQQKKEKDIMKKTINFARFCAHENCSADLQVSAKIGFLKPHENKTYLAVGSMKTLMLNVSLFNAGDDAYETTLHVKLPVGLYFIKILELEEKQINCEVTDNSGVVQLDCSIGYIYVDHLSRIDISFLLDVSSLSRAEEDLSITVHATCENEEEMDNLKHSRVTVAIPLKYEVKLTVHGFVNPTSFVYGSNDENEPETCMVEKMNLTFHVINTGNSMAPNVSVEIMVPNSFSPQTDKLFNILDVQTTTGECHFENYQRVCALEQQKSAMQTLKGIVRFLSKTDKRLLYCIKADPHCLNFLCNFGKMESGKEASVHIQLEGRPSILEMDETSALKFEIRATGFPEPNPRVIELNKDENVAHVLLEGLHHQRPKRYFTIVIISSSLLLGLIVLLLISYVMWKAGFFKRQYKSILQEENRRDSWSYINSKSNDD
SUMO Mot1 rescue – yeast Mot1-301 growth rescue at high temperature, primary screen, SUMOylation pathway inhibitor project, S. cerevisiae, ATP luminescence, 38.5C | 1% of 320,000 active | growth rescue, % at 18.8 µM | AID 2716, 2010 | S. cerevisiae Mot1-301 growth rescue; percent above DMSO median, 100 means doubled;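 active means every valid replicate shows activation above 250% relative to neutral control wells; inactive means the rest, any valid replicate at or below 250%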
Hits are given with their value; 0 = inactive; ? = inconclusive; - = not tested or not shown; + = active, no number.

SMILES	ALR inh	Efflux pump mplx	A1 inh	AHR activator	VLA-4 inh	SUMO Mot1 rescue
CCn1ncc(C(=O)Nc2ccc([N+](=O)[O-])cc2OC)c1C	0	0	0	0	0	0
Cc1cccc(-n2c(C)cc(C)c(C#N)c2=O)c1	0	0	0	0	0	0
Cc1[nH]c2ccccc2c1C(c1ccncc1)N1CCN(c2ccccn2)CC1 (stereo not given)	0	0	0	0	0	0
COc1ccc2c(c1)c1nnc(SCC(=O)N3C(C)CCCC3C)nc1n2C (stereo not given)	-	0	0	50.4	0	0
COc1ccc(NC2CCCN(C(=O)CCN3CCCC3=O)C2)cc1OC (stereo not given)	99	0	0	0	0	0
Cc1ccccc1/C=N\NC(=O)c1ccccc1-n1cccc1	0	0	0	68	0	0
COCc1cc(C)nc(Nc2ccccc2OC)c1C#N	0	0	0	52	0	0
O=C1NC(c2cccs2)Nc2ccccc21 (stereo not given)	0	0	0	52	0	0
COCCN(CCOC)C(=O)c1ccc(CSc2nc3ccccc3s2)cc1	92	0	0	0	0	0
O=C(Nc1ccc(Cl)cn1)c1cccc2c(Br)cccc12	0	0	0	74	0	0
CCCCNC(=O)CSc1nc(CCC)nc2ccccc12	0	0	0	0	0	0
Cc1ccc(C(=O)Nn2cnc3ccccc3c2=O)cc1C	0	0	0	0	0	0
CCCCNC(=S)Nc1ccc(SC(F)F)cc1	98.1	0	0	0	0	0
COc1cc(Cc2ccc(N)c(OC)c2)ccc1N	98	0	0	0	0	0
CCOc1ccc(-n2c(SCC(=O)Nc3ccc(C(=O)O)cc3)nc3ccccc3c2=O)cc1	-	0	0	0	0	0
COc1ccc(Cl)cc1NC(=S)NNC(=O)c1cccnc1	89	0	0	0	0	0
O=c1cc(CN2CCN(C/C=C/c3ccccc3)CC2)c2cc(O)ccc2o1	0	0	0	0	0	0
O=c1cc(NS(=O)(=O)c2ccccc2)nc(SCc2ccc(Cl)cc2)[nH]1	0	0	0	0	0	0
O=C(CC1NCCNC1=O)Nc1ccc2c(c1)OCO2 (stereo not given)	0	0	0	0	0	0
CCOc1ccc(CCNC(=O)CCNC(=O)c2ccc(Br)cc2)cc1OCC	0	0	0	0	0	0
O=C(O)COc1ccccc1/C=N/NC(=O)CSc1nc2ccccc2n1Cc1ccccc1Cl	0	0	0	0	0	0
COc1ccccc1C(=O)NCCC(=O)OCC(=O)Nc1ccc(S(N)(=O)=O)cc1	0	0	0	0	0	0
COc1ccc(NC2CCCN(C(=O)CCN3CCCC3=O)C2)cc1 (stereo not given)	98	0	0	0	0	0
Cc1cc(C)cc(NC(=O)CSc2nnc(-c3ccncc3)o2)c1	?	0	0	0	0	0
CC(C)CCc1c(O)nc(SCC(=O)N2CCCCCC2)[nH]c1=O	87	0	?	0	0	0
SMILES	ALR inh	Efflux pump mplx	A1 inh	AHR activator	VLA-4 inh	SUMO Mot1 rescue
O=C(CCN1CCCCO1)N1CCCC(Nc2ccc(F)cc2)C1 (stereo not given)	95	0	0	0	0	0
CCCC(=O)C1=C(c2ccccc2)C(C#N)(C#N)C(C#N)=C1N	99	0	0	0	0	0
Cc1ccc(S(=O)(=O)N2CCC(C(=O)NNC(=O)c3ccc(F)cc3)CC2)cc1	0	0	0	0	0	0
CCOC(=O)c1cncc(C(=O)O)c1	0	0	0	0	0	0
COCc1cc(C)nc(N2CCN(Cc3ccccc3)CC2)c1C#N	0	0	0	0	0	0
CCOC(=O)c1sc(NS(=O)(=O)c2ccccc2Cl)nc1C	0	0	0	0	0	0
COc1cc2c(cc1O)CC[C@@H]1[C@@H]2CC[C@]2(C)[C@@H](O)CC[C@@H]12	99.1	0	0	0	0	0
CCCn1c(NC(=O)c2ccc(F)cc2)nc2ccccc21	0	0	0	53	0	0
O=C(O)c1cccc(Nc2nc(Nc3ccccc3)nc(N3CCCC3)n2)c1	95	0	0	0	0	0
O=S1(=O)NC(=NCCOCCO)c2ccccc21	0	0	0	0	0	0
COc1ccc(NC(=O)c2ccc(NC(=O)CN(C)CC(=O)Nc3c(C)cccc3C)cc2)cc1	0	0	0	0	0	0
CC(C)N1CC(C(=O)Nc2ccccc2)CC1=O (stereo not given)	0	0	0	0	0	305.2
COc1ccc(NC(=O)COc2ccccc2)cc1NC(=O)c1ccco1	0	0	0	0	0	0
COc1ccc(S(=O)(=O)c2c(C)c(NS(=O)(=O)c3ccccc3)cc(C)c2O)cc1	0	0	0	0	0	0
COc1ccc(NC(=O)COc2cccc3c2CCN(C)C3=O)c(OC)c1	0	0	0	77	0	0
CCCCn1c(NC(=O)c2ccccc2)nc2ccccc21	0	0	0	73	0	0
Cc1cc(C)c(S(=O)(=O)Nc2cnc3ccccc3c2)c(C)c1	0	0	0	0	0	0
O=C(CSc1ccc2ccccc2c1)NCCc1ccc(O)c(O)c1	99	0	0	0	0	0
O=C(O)COc1ccccc1/C=N/NC(=O)CSc1nnc(SCc2ccc(Cl)cc2)s1	-	0	0	0	0	0
COc1ccccc1NC(=O)c1ccc(NC(=O)CN2CCCC2)cc1	0	0	0	53.0	0	-
Cc1cc(C)cc(NC(=O)CSc2ncc(S(=O)(=O)c3ccccc3)c(=O)[nH]2)c1	99	0	0	0	0	0
O=C(c1ccco1)c1cn(CC(=O)N2CCCCC2)c2ccccc12	-	0	0	0	0	0
COc1cc2c(cc1OC)C1(CCCC1)CNC2C (stereo not given)	0	0	0	0	0	0
Cc1ccc(-n2nc(C)c(/C=N/NC(=O)c3cccnc3)c2Cl)cc1	0	0	0	47	0	0
